# In ChEMBL document CHEMBL3988442, “University of Dundee, Small-Polar-MMV Screening Library” (2021):
# About 13,000 (27%) of roughly 48,000 compounds showed an effect of 50% or more. The list shows a part of the results.
# Test system: Wolbachia pipientis
# Assay: Anti-Wolbachia Cell-Based Screen
# Type: functional
# Parameters: scale not given: in the data most compounds retested in dose-response had high values
# Settings: 5 µM
row,Compound,Percent Effect [%]
1,Cc1nsc(NCc2ccc(CS(=O)(=O)NC(C)C)cc2)n1,-12.57
2,CCCN(CC1CC1)S(=O)(=O)c1ccc(NC(C)=O)cc1,9.5
3,O=C(NCCn1ccnc1C1CCOC1)c1cccnc1 (configuration not stated),-7.177
4,O=C(CN1CCCS(=O)(=O)CC1)NCc1ccccc1F,-8.655
5,CSc1c[nH]nc1NS(=O)(=O)c1cc(F)ccc1C,-3.23
6,Cc1ccnc(N2CCC(OCCN3CCCCC3)C2)n1 (configuration not stated),14.04
7,Cc1nc(COc2ccc(S(=O)(=O)N(C)C)cc2)sc1C,104.7
8,O=C1CC(NCc2cnc(C3CCCCC3)nc2)CN1c1ccccc1 (configuration not stated),-13.32
9,O=C(O)C(F)(F)F.O=C(O)C(F)(F)F.c1cncc(COCC2CC[C@H]3[C@H](CCN3CC3CCOCC3)O2)c1 (some centres not stated),-3.08
10,Cc1nc(CNC(=O)NC2CC(C)(C)OC2(C)C)sc1C (configuration not stated),-0.2444
11,CSc1nccc(N2C[C@@H](CN3CCCCC3)[C@@H](CO)C2)n1,104.9
12,CCOc1ccc(-c2ccnc(CC)n2)cc1C(=O)O,-9.54
13,O=C(CCN1CCCCO1)N1CC[C@H](O)[C@@H](O)C1,-19.59
14,CC(C)NC(=O)N1CCC2(CC1)COc1ccccc1S(=O)(=O)N(C)C2,105.4
15,Cc1nc(SCC(=O)Nc2ccc(C(N)=O)cc2)c(C#N)c(C)c1C,108.9
16,CN1CCCC1CNC(=O)CCCOc1ccc(F)cc1 (configuration not stated),-3.981
17,O=C(NC1CCN(c2cc(-n3ccnc3)ncn2)CC1)c1ccncc1,4.759
18,CSCC[C@@H](CO)Nc1ccc(-c2nc(-c3ccccc3F)no2)cn1,-8.084
19,COc1ccc(OC)c2c(C)cc(N(C)CCO)nc12,-15.31
20,COc1ccc(CN[C@@H]2CO[C@H](CNC(=O)NC(C)C)[C@H]2O)cc1,1.543
21,COc1ccc(CN2CCc3c(nc(-c4ccccn4)[nH]c3=O)C2)cc1,130.9
22,COCc1ncc(-c2nccn2CCn2cnnc2)cn1,95.42
23,N#Cc1ccc(OC2CCN(C(=O)c3ccccc3Cl)CC2)nc1,-3.988
24,CSc1cccc(CN2CCC(CCC(=O)Nc3ccccc3)CC2)c1,5.512
25,O=C(Nc1ccccc1OC(F)F)C1=NN(c2ccccc2)C(=O)CN1,6.158

row,Compound,Percent Effect [%]
1,CCC(C)CN1CCC(n2cc(C3CCCCC3)nn2)CC1 (configuration not stated),-12.86
2,O=C(CN1CCCC1Cn1cncn1)NCCc1c(F)cccc1F (configuration not stated),-7.499
3,Cc1cccc(COC[C@]23COC[C@H]2CN(C(=O)c2ccsc2)C3)n1,4.122
4,COc1cc(N2CCC(c3nccn3Cc3ccccc3)CC2)ncn1,-9.757
5,CCc1nnc(C2Cc3ccccc3CN2Cc2cc(C)no2)o1 (configuration not stated),-1.172
6,O=C1CNCC(C(=O)N2CC(Oc3ccccc3Cl)C2)N1 (configuration not stated),-5.2
7,O=C(c1cccnc1)N1C[C@@H]2CC[C@H](C1)N(Cc1ccc(F)cc1Cl)C2,-16.95
8,Cc1cnc(C)c(N2CCCC(C/C=C/c3ccccc3)(C(=O)O)C2)n1 (configuration not stated),-10.18
9,O=C(CCN1CCC(c2cc3ccccc3[nH]2)CC1)N1CCOCC1,-13.23
10,CCOCC(=O)N1C[C@@H](O)[C@H](N(C)Cc2ccc(OC)cc2)C1,-9.013
11,CCCn1ncc(CN2C[C@@H]3CCCN3C[C@@H]2Cc2ccccc2)c1C,119.2
12,Cc1ccc(CN2Cc3ccnn3CC(C(=O)NCC3CC3)C2)o1.O=C(O)C(F)(F)F.O=C(O)C(F)(F)F (configuration not stated),99
13,Cc1cnn(CC2CCCCN2C(=O)c2cccnc2N(C)C)c1 (configuration not stated),94.82
14,CCc1noc(C)c1C(=O)NCCCC(CC)(CC)C1OCCO1,-8.501
15,CN1C(=O)CC[C@]12CC[C@@H](NC(=O)NCc1cccnc1)CC2.O=C(O)C(F)(F)F,120.2
16,CN1CCC(NC(=O)CCCc2cc(Cl)sc2Cl)C1=O (configuration not stated),-5.326
17,CCOCCN1CCN(Cc2nnc(-c3occc3C)o2)CC1CC (configuration not stated),4.766
18,Cc1nc(C)c(S(=O)(=O)NC(=O)c2ccsc2)s1,101.1
19,COCCNC(=O)[C@H]1C[C@@H]2CCN(c3ccncn3)C[C@H]2O1.O=C(O)C(F)(F)F,90.71
20,COc1cc(N2C[C@H]3CN(C(=O)c4cnccn4)C[C@H]3C2)ncn1,6.779
21,Cc1cc(C)n(CC(C)NC2CCN(Cc3cccc(O)c3)CC2)n1 (configuration not stated),-0.5082
22,Cc1nn(C)c(C)c1C1CCCN1Cc1nc2ccccc2n1C (configuration not stated),136.2
23,O=C(c1cnccn1)N1C[C@@H](c2ccccc2)[C@@]2(CCNC2=O)C1,-14.79
24,COc1ccc(N2CCOCC3(CCCN(c4cnccn4)C3)C2)cc1 (configuration not stated),-9.239
25,CC(O)CN1CCN(C(=O)CN(C)c2cnccn2)CC1 (configuration not stated),-17.8

row,Compound,Percent Effect [%]
1,CS(=O)(=O)c1ccc(NC(=O)N2C[C@H](O)[C@@H](N3CCOCC3)C2)cc1,-0.5097
2,CCc1c(NCc2ccncc2)cnn1CC(C)C,-6.7
3,CCc1cc(N[C@@H](CC(C)C)C(N)=O)n2nc(C)c(C)c2n1,1.157
4,Cc1cccc(C2CCCN(C(=O)C3CCN(CC(N)=O)CC3)C2)c1 (configuration not stated),-11.42
5,COc1ccc(NC(=O)N2CCC(c3noc(C)n3)CC2)cc1C,-0.09079
6,COc1ccc2cc(C(=O)N3CCCCC3CC(N)=O)[nH]c2c1 (configuration not stated),-6.391
7,CC(=O)NC1CCCN(C(=O)NCc2cccnc2N(C)C)C1 (configuration not stated),9.234
8,CN(C)CCOC1CC2(CCN(c3cnccn3)CC2)c2ccccc21.O=C(O)C(F)(F)F (configuration not stated),-0.2574
9,c1ccn2c(SCC3CN=C(N4CCOCC4)S3)ncc2c1 (configuration not stated),6.715
10,COCC(=O)NCc1cc2n(n1)CCCN(CCCC1CCCC1)C2,3.539
11,O=C(C1CC1)N1CCN(C(=O)CSc2ccccn2)[C@H]2CS(=O)(=O)C[C@H]21,-23.43
12,O=C(CSc1ccncc1)N1C[C@H]2CC[C@@H]1CN(Cc1cccnc1)C2,5.846
13,CC(C)(C)NS(=O)(=O)c1ccccc1CNCc1ccccc1,8.138
14,CC(C)NC(=O)CN(C)C(=O)c1c(Br)c2ccccc2n1C,-8.15
15,CCC(=O)N1CCN(C(=O)Nc2ccc(Cl)cc2)[C@H]2CS(=O)(=O)C[C@H]21,20.51
16,CN(C(=O)Cn1nc(-c2ccc(F)cc2)oc1=O)c1ccccc1,-62.32
17,Cc1nc[nH]c1CNC1CC(=O)N(CCc2cccc(Cl)c2)C1 (configuration not stated),94.18
18,CS(=O)(=O)NC1CCN(Cc2coc(-c3ccc(Cl)cc3)n2)CC1,11.26
19,O=C(CCn1cncn1)NC1CCc2nccn2C1 (configuration not stated),104.2
20,Cc1ccc(N2CCCC3(COCCN(c4nccs4)C3)C2)nn1.O=C(O)C(F)(F)F.O=C(O)C(F)(F)F (configuration not stated),-0.6863
21,Cc1nonc1CN(C)Cc1cnn(-c2ccc(F)cc2)c1,116.4
22,CCN1CCN(C(=O)c2cc(C(=O)OC)nn2-c2ccccc2)CC1,-11.35
23,Cl.O=C(C1CCCC1)N1C[C@@H](c2ccsc2)[C@@H]2CN(C3CCCC3)CC[C@@H]21,194.4
24,CCOCC(=O)N1CCC2(CC1)CN(Cc1cccnc1)C(=O)CO2,106.9
25,NC(=O)Cc1csc(NC(=O)C2CSCCC(=O)N2)n1 (configuration not stated),2.989

row,Compound,Percent Effect [%]
1,COCCCN(CCOC)C(=O)Nc1ccc(Br)cc1,130.2
2,CCc1nc(C)c(-c2nccn2CC2CCCCO2)[nH]1 (configuration not stated),-5.573
3,COCCOCCNC(=O)c1ccc(N2CCC(C)=N2)cc1,-11.91
4,COc1cc(N2CCC3(CC2)CN(S(C)(=O)=O)c2ccccc23)ncn1,110.7
5,O=C1C[C@H]2[C@H](CCN2C(=O)c2ccno2)N1CC1CC1,88.14
6,Cn1ncnc1CNc1ccc2c(c1)N(C(=O)OC(C)(C)C)CCC2,21.04
7,NC(=O)C1CCN(C(=O)Cc2ccc(Cl)c(Cl)c2)CC1,-1.39
8,O=C(NCCSC1CCCC1)c1cc(Cl)ccn1,3.584
9,Cc1cc(CN2CCc3nc(-c4ccncc4)nc(O)c3CC2)c(C)s1,125
10,O=C1Nc2ccccc2/C1=C1\CCCCCN1,122.1
11,Cn1nccc1-c1nnn2c1COCC(CNCC1CC1)C2.O=C(O)C(F)(F)F.O=C(O)C(F)(F)F (configuration not stated),95.94
12,CNc1nc(N2CCN(CC=C(C)C)C(CCO)C2)nc2c1CCC2 (configuration not stated),-3.074
13,Cn1cnnc1C1CCCN(C(=O)c2cc(C3CC3)on2)C1 (configuration not stated),107.9
14,CC(C)c1nc2c(n1C)CCN(CC(=O)NCc1ccccn1)C2,-5.66
15,Cc1nn(C)c(N2CCOCC2)c1CNC1CCN(C(C)(C)C)CC1,-15.17
16,CCCS(=O)(=O)N1CCOCC2(CCN(c3ccccn3)C2)C1.O=C(O)C(F)(F)F (configuration not stated),-9.194
17,Cc1c(C(=O)NC2CC(C)(C)NC(C)(C)C2)cnn1-c1ccc(F)cc1,-13.93
18,CCNc1ncc(C(=O)N[C@H]2CC[C@H](n3cnnc3)CC2)cn1,-5.329
19,COCCN1CCC2(CC1)CN(CCn1cccn1)C(=O)CO2.O=C(O)C(F)(F)F,-17.67
20,c1cc(-c2cn3nccc3nc2C2CCCCC2)nc(N2CCCC2)n1,96.94
21,COc1ccc2cc(C3CN(C(=O)N(C)C)CCO3)ccc2c1 (configuration not stated),8.393
22,Cc1ccccc1CNC(=O)c1ccccc1-n1cnc(CN)c1,128.9
